The list is not random: actives were taken first. Their share in the collection is about 4.7%.
TRHR ag – qHTS for Small Molecule Agonists and Allosteric Enhancers of Human TRH Receptor: Primary Screen for Agonists | Thyrotropin-releasing hormone receptor (Homo sapiens), P34981 | TRHR cells, calcium flux fluo-8, FDSS agonist mode | activation, % at 2 µM | 360,000 compounds, 0.18% hits; also: 0% is about no effect
Target sequence (P34981 whole entry, looked up): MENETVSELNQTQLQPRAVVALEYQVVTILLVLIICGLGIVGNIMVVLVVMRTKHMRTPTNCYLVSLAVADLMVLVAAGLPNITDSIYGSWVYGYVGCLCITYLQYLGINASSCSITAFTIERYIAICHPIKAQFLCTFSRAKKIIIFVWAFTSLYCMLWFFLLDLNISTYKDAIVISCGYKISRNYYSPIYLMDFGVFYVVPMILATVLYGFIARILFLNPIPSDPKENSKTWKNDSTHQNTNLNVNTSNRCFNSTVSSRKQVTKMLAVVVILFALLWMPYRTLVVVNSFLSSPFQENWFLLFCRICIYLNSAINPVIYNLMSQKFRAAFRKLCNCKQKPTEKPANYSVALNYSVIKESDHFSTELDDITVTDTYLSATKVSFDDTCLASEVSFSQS
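Steps: seed TRHR cells overnight; add fluo-8 no-wash Ca dye, RT 30 min–1.5 h; record 10 s baseline; pin-transfer compounds; monitor fluorescence 1 cycle/s for the agonist window. Calcium increases flag candidate agonists.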
D1 antag – Antagonist of Human D 1 Dopamine Receptor: qHTS; HEK293 TREx D1 cells, calcium flux, dopamine EC80; stronger effect = lower value; activity change, negative = inhibition, % at 10 µM; 360,000 compounds, 3.2% hits; AID 504652, 2011; in the data active = activity change below about -30%; also: % is scaled to controls: 0 for no effect and ±100 for the full control effect
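Using tetracycline-induced force-coupled D1 Hek293 cells and a calcium dye, signals were followed for 180 s after compound, then for 180 s after EC80 dopamine, to detect inhibitors.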
D1 PAM – Potentiators of Human D1 Dopamine Receptor: qHTS. HEK293 TREx D1 cells, calcium flux, dopamine EC20 potentiation. potentiation, % at 10 µM. 360,000 compounds, 0.036% hits; in the data active = potentiation above about 30%; also: 0% is about no effect
D1 agonist – Allosteric Agonists of the Human D1 Dopamine Receptor: qHTS; HEK293 T-REx D1 cells, calcium flux, agonist mode; AID 504660, 2011; 360,000 compounds, 1% hits; activation, % at 2 µM; D(1A) dopamine receptor (Homo sapiens), P21728; also: 0% is about no effect
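Agonism was scored from calcium flux recorded over 180 s (1 read/s) after pintool compound addition, following a 10-cycle baseline. Cells were inducible force-coupled HEK293 TREx D1, plated overnight at 30 C and loaded with no-wash calcium dye.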
TRHR PAM – qHTS for Small Molecule Agonists and Allosteric Enhancers of Human TRH Receptor: Primary Screen for Enhancers; Thyrotropin-releasing hormone receptor (Homo sapiens), P34981; TRHR cells, fluo-8 calcium fluorescence, EC20 TRH enhancement; enhancement, % at 2 µM; 360,000 compounds, 0.66% hits; AID 493056, 2011; in the data active = enhancement above about 30%; also: 0% is about no effect
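Enhancer read-out: after compound pinning and an initial kinetic agonist-mode read, an EC20 of TRH (10 nM final) was injected and fluo-8 calcium signal (Ex 480/Em 530) followed at 1 s/cycle for 100 cycles in TRHR-expressing cells.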
* marks the source's active call; other numbers are inactive results; / = no result shown; ! = a repeat was not active. Rule as the data show it, unless noted: active = activation above about 30%; inactive = the rest.

SMILES | TRHR ag | D1 antag | D1 PAM | D1 agonist | TRHR PAM
CC(=O)c1cc(-c2ccccc2)n(CC(=O)Nc2cccc(C)c2)c1C | 0 | -17 | -4 | 0 | -4
Cc1onc(-c2ccccc2)c1C(=O)OCC(=O)Nc1cccc(Cl)c1 | 2 | 2 | / | 47* | -6
Cc1nc2[nH]c(=O)c3c(n2n1)NC1=C(C(=O)CC(C)(C)C1)C3c1ccccc1 (centres undefined) | 0 | -51* | -3 | 5 | 0
O=C(CN1C(=O)C2CCCCC2C1=O)Nc1ccc(OC(F)F)c(Cl)c1 (centres undefined) | 1 | -32* | -2 | 1 | 6
Cc1ccc(C(=O)CCC(=O)OCC(=O)Nc2nnc(-c3ccccc3)o2)cc1 | 0 | -50* | -2 | 4 | 40*
Cc1ccc2c(c1)N(C(=O)N1CCC(C(=O)NCc3ccccc3F)CC1)CC(C)O2 (centres undefined) | 0 | -5 | -3 | 1 | 0
Cc1ccc(S(=O)(=O)c2nnn3c2nc(NC(C)c2ccccc2)c2sccc23)cc1 (centres undefined) | 0 | -17 | -1 | 9 | 7
O=C(Nc1ccc2c(c1)OCO2)C1CC(c2cccc(Br)c2)=NO1 (centres undefined) | 1 | -38* | -11 | 2 | -1
Cc1ccc(S(=O)(=O)NCC2CCC(C(=O)NCc3cccnc3)CC2)cc1 (centres undefined) | 0 | -32* | -7 | 2 | -2
CCCCNC(=O)C1CC(=O)N(C2CCCCC2)C1 (centres undefined) | 0 | 136 | 1 | 31* | 11
Cc1nc(-c2ccc(S(=O)(=O)Nc3ccc(OC(F)(F)F)cc3)cc2)co1 | 0 | 21 | -4 | 5 | 1
CCc1nc(SCc2cc(=O)c3cc(F)ccc3[nH]2)n[nH]1 | 0 | 4 | -2 | 1 | -5
COc1ccc(NC(=O)Cn2cc(C(=O)c3ccccc3OC)c(=O)c3ccc(C)nc32)cc1OC | 0 | 9 | 1 | 0 | -3
CCN(CC)c1ccc2cc(-c3nc(-c4ccccc4F)no3)c(=O)oc2c1 | 65* | -13 | 2 | 204* | 4
Nc1n[nH]c(N)c1N=Nc1ccccc1F | 0 | -35* | 1 | 0 | 2
Cc1nc2c(c(C)c1CCC(=O)NCc1ccc(Cl)cc1)c(=O)n(C)c(=O)n2C | 0 | 11 | 1 | 1 | 4
CCOc1ccc2nc(NC(=O)C(NS(=O)(=O)c3cccc4nsnc34)C(C)C)sc2c1 (centres undefined) | -1 | -33* | -6 | 0 | -5
O=C(CN1C(=O)C2C3C=CC(C3)C2C1=O)NCc1ccco1 (centres undefined) | 0 | 22 | 31* | 1 | 9
C=C(C)C(=O)Nc1cccc(C2=NOC3(C2)C[C@@H](C(N)=O)N(C(=O)c2ccc(OC)cc2)C3)c1 (some centres undefined) | 0 | -33* | -7 | 1 | 6
Cc1cc(C)c2c(C)nn(-c3ccccc3)c2n1 | -1 | 1 | 4 | 37* | -10
Cc1ccc(Cl)cc1N1CCN(C(=O)c2ccc3c(c2)N(Cc2ccccc2F)C(=O)c2ccccc2S3(=O)=O)CC1 | 0 | 9 | -4 | 6 | -3
CN(C(=O)CSc1nc2ccccc2n1CC(=O)N(C)C1CCCCC1)c1ccccc1 | 0 | -1 | 1 | -2 | -4
Cc1cc2c(c(=O)o1)C1O[C@](CCCCN3C(=O)c4ccccc4C3=O)(Cc3cc(C#N)ccc31)O2 | 1 | -1 | 1 | 1 | -3
Cc1ccc(NC(=O)c2sc3nc(-c4ccncc4)ccc3c2N)cc1 | -1 | -5 | 14 | 165* | -6
CN(CC(=O)Nc1cccc(C#N)c1)Cc1ccc(Cl)cc1 | 0 | -42* | -11 | 1 | 0
SMILES | TRHR ag | D1 antag | D1 PAM | D1 agonist | TRHR PAM
CC(C)c1ccc(C2c3c(-c4ccccc4O)n[nH]c3C(=O)N2Cc2ccncc2)cc1 (centres undefined) | 2 | 5 | 3 | 0 | 7
Cc1ccc(NC(=O)Cn2c(CCC(=O)O)ccc2-c2cccs2)cc1Cl | 0 | -69* | -15 | 2 | 24
O=c1[nH]c(CN2CCN(c3ccc(F)cc3)CC2)nc2ccccc12 | 0 | -3 | -5 | -1 | 34*
COC(=O)Cn1ccc2cc(S(=O)(=O)N3CCCCC3)ccc21 | 0 | -51*! | -1 | 5 | 7
Oc1[nH]c(=S)sc1/C=C1\C(c2ccccc2)=Nc2ccccc21 | 9 | 0 | -7 | 38* | -7
Nc1ccc(S(=O)(=O)NC2(C(F)(F)F)NC(=O)N(c3cccc(Cl)c3)C2=O)cc1 (centres undefined) | 1 | -6 | -4 | 0 | -5
CCC(C)NS(=O)(=O)c1ccc(N2CCCCS2(=O)=O)cc1 (centres undefined) | -1 | -7 | 0 | 30 | 2
c1ccc(CN2CCC(Nc3nc(-c4ccccc4)nc4ccccc34)CC2)cc1 | 1 | -1 | -2 | 7 | 1
CCCC(=O)Nc1ccc2c(c1)C(=O)NC2=O | 0 | -19 | -5 | 0 | 4
Cc1n[nH]c(=S)c2nn(-c3ccccc3)c(C)c12 | -1 | -33* | -9 | 1 | -1
Cc1ccccc1C(=O)N1CCN(c2ccc(NC(=O)c3cccnc3Cl)cc2)CC1 | 1 | -10 | -1 | 1 | -1
CC1Cc2cc(S(=O)(=O)CCC(=O)Nc3ccc(F)cc3Cl)ccc2N1C(=O)C1CC1 (centres undefined) | -1 | -18 | -3 | 2 | 0
CCOc1ccc(NS(=O)(=O)c2c(C)nc3sccn3c2=O)cc1 | 1 | -34* | -10 | 7 | -6
Cc1ccc(S(=O)(=O)N(C)Cc2nc(-c3ccccc3)oc2C)cc1 | -1 | 0 | 1 | 1 | -4
CCNC(=S)N1CCN(c2nc(-c3cccc(OC)c3)cs2)CC1 | -1 | -30* | -6 | 7 | 12
CCCn1ccc2c(OCC(=O)Nc3cc(C)ccc3C)cccc2c1=O | 0 | / | -4 | 46* | 23
CC(=O)Oc1ccc(C(=O)Cc2ccccn2)c(O)c1 | 0 | -12 | -3 | 2 | -5
Cc1c(C(=O)Nc2ccccc2)sc2nc[nH]c(=O)c12 | 1 | -33* | -9 | -1 | -8
CC(=O)N(C)c1ccc(NC(=O)COc2ccc(Br)cc2C)cc1 | 0 | -55* | -8 | 17 | 0
O=C(NCc1ccco1)c1ccc(S(=O)(=O)N2CCCc3ccccc32)cc1 | 1 | -32* | -4 | 15 | -3
Cc1ccc(-c2nc(CCNC(=O)C(=O)Nc3ccc(C)c(C)c3)cs2)cc1 | 0 | -22 | -3 | 1 | 5
Cc1ccc(O)c(-c2[nH]ncc2C(=O)c2ccc(Cl)cc2)c1 | 1 | -34* | -8 | 12 | 8
CCOc1ccc(C(=O)Nc2c(C(=O)c3ccccc3)oc3ccccc23)cc1 | 32* | 7 | 4 | 143* | 6

Screens as filed in PubChem BioAssay.
